Assay results published in the supplement of paper PMC7669877.
± gives the uncertainty stated by the source.

test system: Candidatus Liberibacter solanacearum in potato hairy roots; test: relative CLso titer (% of untreated control); higher = less inhibition of bacterial titer; conditions: 10 µM; 72 h
Experimental: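 Primary screen of ~220 Spectrum collection (MicroSource) compounds at 10 µM (0.1% DMSO) on Candidatus Liberibacter solanacearum-infected potato hairy roots in multi-well plates (Gamborg B-5 medium, vacuum infiltrated, 21 °C, dark, 72 h). CLso titer was measured by qPCR of 16S rDNA normalised to potato RPL2 (2^-ddCq), pairwise-standardised against untreated controls, averaged over two biological replicates and expressed as % of untreated.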

Structure (SMILES)	relative CLso titer [%]
CN(C)CCC=C1c2ccccc2COc2ccccc21	88.8 ± 1.1
CC[C@H]1OC(=O)[C@H](C)[C@@H](O[C@H]2C[C@@](C)(OC)[C@@H](O)[C@H](C)O2)[C@H](C)[C@@H](O[C@@H]2O[C@H](C)C[C@H](N(C)C)[C@H]2O)[C@](C)(O)C[C@@H](C)C(=O)[C@H](C)[C@@H](O)[C@]1(C)O	197 ± 120
O=C(Oc1ccccc1C(=O)O)c1ccccc1O	124 ± 42
CCn1nc(C(=O)O)c(=O)c2cc3c(cc21)OCO3	28.6 ± 0.62
C[C@@H]1NC(=O)[C@@H](N)CNC(=O)[C@H](C2CCNC(=N)N2)NC(=O)/C(=C/NC(N)=O)NC(=O)[C@H](CNC(=O)CC(N)CCCN)NC1=O.N=C1NCCC([C@@H]2NC(=O)/C(=C/NC(N)=O)NC(=O)[C@H](CNC(=O)CC(N)CCCN)NC(=O)[C@H](CO)NC(=O)[C@@H](N)CNC2=O)N1 (stereo not given in full)	63.2 ± 9.8
CC1(C)O[C@@H]2C[C@H]3[C@@H]4C[C@H](F)C5=CC(=O)C=C[C@]5(C)[C@H]4[C@@H](O)C[C@]3(C)[C@]2(C(=O)CO)O1	99.4 ± 17
COc1cc(CNC(=O)CCCC/C=C/C(C)C)ccc1O	130 ± 4.3
Nc1ccn([C@@H]2O[C@H](CO)[C@@H](O)[C@@H]2O)c(=O)n1	83.2 ± 46
CO[C@@]1(NC(=O)C2SC(=C(C(N)=O)C(=O)O)S2)C(=O)N2C(C(=O)O)=C(CSc3nnnn3C)CS[C@@H]21 (stereo not given in full)	138 ± 17
Cc1cc(-c2ccccc2)nnc1NCCN1CCOCC1	86.8 ± 63
CC1=C(/C=C/C(C)=C/C=C/C(C)=C/C(=O)O)C(C)(C)CCC1	132 ± 9.7
Cn1nnnc1SCC1=C(C(=O)O)N2C(=O)[C@@H](NC(=O)[C@H](OC=O)c3ccccc3)[C@H]2SC1	86.7 ± 26
C/C=C(/C(=C/C)c1ccc(O)cc1)c1ccc(O)cc1	108 ± 17
CCC(=O)O[C@H]1[C@H](O[C@@H]2[C@@H](C)[C@H](O[C@H]3C[C@@](C)(OC)[C@@H](O)[C@H](C)O3)[C@@H](C)C(=O)O[C@H](CC)[C@@](C)(O)[C@H](O)[C@@H](C)C(=O)[C@H](C)C[C@@]2(C)O)O[C@H](C)C[C@@H]1N(C)C	108 ± 26
OC[C@@H](O)[C@@H](O)[C@H](O)[C@H](O)CO	70.5 ± 11
CN(C)CCCN1c2ccccc2Sc2ccc(Cl)cc21	46.9 ± 8.8
CCN(CC)CCOC(=O)C1(C2CCCCC2)CCCCC1	90.3 ± 40
COc1ccc(O)cc1	173 ± 58
COc1cc(NS(=O)(=O)c2ccc(N)cc2)nc(OC)n1	96 ± 21
COc1cnc(NS(=O)(=O)c2ccc(N)cc2)nc1	119 ± 37

Structure (SMILES)	relative CLso titer [%]
CN(C)[C@@H]1C(O)=C(C(N)=O)C(=O)[C@@]2(O)C(O)=C3C(=O)c4c(O)ccc(Cl)c4[C@@H](O)[C@H]3C[C@@H]12	173 ± 42
COc1ccc(NS(=O)(=O)c2ccc(N)cc2)nn1	116.5 ± 0.47
CNCCCN1c2ccccc2CCc2ccccc21	144 ± 1.5
COc1cccc2c1C(=O)c1c(O)c3c(c(O)c1C2=O)C[C@@](O)(C(C)=O)C[C@@H]3O[C@H]1C[C@H](N)[C@H](O)[C@H](C)O1	202 ± 6.5
COC1=CC(=O)C[C@@H](C)[C@]12Oc1c(Cl)c(OC)cc(OC)c1C2=O	67.3 ± 13
C[C@@H]1O[C@@H]1P(=O)(O)O	155 ± 15
CN(C)CCOC(C)(c1ccccc1)c1ccccn1 (stereo not given)	109 ± 7.3
CN(C)CCOC(c1ccccc1)c1ccccc1	55.8 ± 26
Oc1ncnc2[nH]ncc12	82.5 ± 30
CS(=O)(=O)OCCCCOS(C)(=O)=O	66.9 ± 7.5
CC(=O)OCC[N+](C)(C)C	96.2 ± 31
CCCOc1cc(N)ccc1C(=O)OCCN(CC)CC	102 ± 10
CO[C@@]1(NC(=O)Cc2cccs2)C(=O)N2C(C(=O)O)=C(COC(N)=O)CS[C@@H]21	130 ± 27
CCN(CC)CCOc1ccc(C(=C(Cl)c2ccccc2)c2ccccc2)cc1	42.7 ± 2.2
Cc1ccc(C(=O)Nc2ccc(S(=O)(=O)O)c3cc(S(=O)(=O)O)cc(S(=O)(=O)O)c23)cc1NC(=O)c1cccc(NC(=O)Nc2cccc(C(=O)Nc3cc(C(=O)Nc4ccc(S(=O)(=O)O)c5cc(S(=O)(=O)O)cc(S(=O)(=O)O)c45)ccc3C)c2)c1	141 ± 37
CCS(=O)(=O)CCn1c([N+](=O)[O-])cnc1C	116 ± 0.28
CCOC(=O)CCC(=O)O[C@H]1[C@H](O[C@@H]2[C@@H](C)[C@H](O[C@H]3C[C@@](C)(OC)[C@@H](O)[C@H](C)O3)[C@@H](C)C(=O)O[C@H](CC)[C@@](C)(O)[C@H](O)[C@@H](C)C(=O)[C@H](C)C[C@@]2(C)O)O[C@H](C)C[C@@H]1N(C)C	169 ± 3.5
O=C(O)CCC(=O)Nc1ccc(S(=O)(=O)Nc2nccs2)cc1	100 ± 28
Nc1ccc(S(=O)(=O)Nc2ccc(Cl)nn2)cc1	52.4 ± 4.8
CC/C(=C(/CC)c1ccc(O)cc1)c1ccc(O)cc1	94.4 ± 41
